Source: PubChem
This is a sample that favours compounds with a hit; in the whole collection about 2.6% have one here.
Cruzain noTriton = cruzain (T. cruzi) inhibition without detergent; purified cruzain, Z-FR-AMC fluorescence, no detergent; P25779; Potency, µM, without a hit: max response, negative = inhibition, actives largely listed as inhibitors; 2.3% of 200,000 active;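 also: plate controls were enzyme without inhibitor for no effect and buffer without enzyme for full effect; nearly all actives have a fitted effect of over 40% in size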
Target sequence (P25779 123-467 limits assumed): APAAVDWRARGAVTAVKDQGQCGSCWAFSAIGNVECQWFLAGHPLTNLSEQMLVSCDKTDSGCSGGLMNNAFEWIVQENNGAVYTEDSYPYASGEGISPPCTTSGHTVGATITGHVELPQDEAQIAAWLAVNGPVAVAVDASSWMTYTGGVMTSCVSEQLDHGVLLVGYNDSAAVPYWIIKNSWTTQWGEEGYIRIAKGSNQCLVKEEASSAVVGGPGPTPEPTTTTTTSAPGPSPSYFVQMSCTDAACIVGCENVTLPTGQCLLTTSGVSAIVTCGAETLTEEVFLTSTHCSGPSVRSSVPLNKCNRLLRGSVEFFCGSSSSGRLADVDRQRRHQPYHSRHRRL
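Purified cruzain at 1.5 nM, pre-incubated 15 min with compound at room temperature in 100 mM sodium acetate pH 5.5, 5 mM DTT, 0.00005% Triton X-100. Reaction started with 2 uM Z-FR-AMC; AMC fluorescence increase over 60 s gives rate.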
Cruzain Triton = cruzain (T. cruzi) inhibition with detergent | purified cruzain, Z-FR-AMC fluorescence, 0.01% Triton | AID 1478 | 0.43% of 200,000 active | P25779 | Potency, µM, for the others: max response, negative = inhibition, actives largely listed as inhibitors;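 also: plate controls were neutral wells for no effect and buffer without enzyme for full effect; nearly all actives have a fitted effect of over 40% in size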
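Compounds were screened in titration against cruzain (1.5 nM) with 0.01% Triton X-100 to counter colloidal aggregation. Activity was the AMC fluorescence increase over 60 s after adding 2 uM Z-FR-AMC at pH 5.5.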
The depositor's hits bear a star. Calls follow the shape of the dose curve; as a rule, active = well fitted curve in the direction sought with a large enough effect; inconclusive = small, poorly fitted or top-dose-only effect, or another doubt; inactive = no such curve, though single readings can be large; an effect the other way counts as inactive or inconclusive. Potency is read from the fitted curve at half-maximal effect.

How did Cc1cccc(NC(=O)CCNS(=O)(=O)c2cccc3nsnc23)c1 do in these assays?
Cruzain noTriton: 0.1%; Cruzain Triton: 2.7%

Results for CCOC(=O)c1oc2ccc(Br)cc2c1NC(=O)CN1CCN(C)CC1 ?
Cruzain noTriton: 9.8%; Cruzain Triton: 2.2%

Results for O=C(CN1CCC(Cc2ccccc2)CC1)NC(=O)NCc1ccco1 ?
Cruzain noTriton: 11.6%; Cruzain Triton: 3.2%

What do the screens show for `c1ccc(-n2cnnc2SCc2nc3ccccc3s2)cc1`?
Cruzain noTriton: 10µM*; Cruzain Triton: -5.0%

Results for CCOC(=O)N1CCN(CCC(=O)c2ccc(Cl)cc2)CC1 ?
Cruzain noTriton: 12.6µM*; Cruzain Triton: 14.1µM*

Results for Cc1nc(N2CCN(S(=O)(=O)c3ccc(F)cc3)CC2)c2c(C)c(C)sc2n1 ?
Cruzain noTriton: -12.1%; Cruzain Triton: -3.1%

What do the screens show for `N#C/C(=C\c1cn(Cc2cccc(F)c2)c2ccccc12)C(=O)NCc1ccco1`?
Cruzain noTriton: -4.9%; Cruzain Triton: -5.8%

What do the screens show for `Cc1ccc(NC(=O)c2ccc(N/N=C/c3cccc(O)c3)c([N+](=O)[O-])c2)cc1`?
Cruzain noTriton: 10µM*; Cruzain Triton: 0.4%

What do the screens show for `COC(=O)c1ccccc1NC(NC(=O)c1ccco1)C(=O)c1ccc(C)cc1` (stereo not given)?
Cruzain noTriton: inconclusive; Cruzain Triton: -0.3%

How did Cc1cccc(N2CCN(C(c3ccc(F)cc3)c3nnc(-c4ccccc4)o3)CC2)c1C (stereo not given) do in these assays?
Cruzain noTriton: inconclusive; Cruzain Triton: -2.5%

What do the screens show for `O=C(Nc1cccc(Cl)c1)c1c(O)c2c(n(Cc3ccccc3)c1=O)CCCC2`?
Cruzain noTriton: 15.8µM*; Cruzain Triton: -0.5%

What do the screens show for `COc1nc(N(c2ccccc2)c2ccccc2)nc(-n2ccnc2)n1`?
Cruzain noTriton: -8.6%; Cruzain Triton: -0.1%

Results for CCn1c(SCc2nc3ccccc3s2)nnc1-c1ccccc1 ?
Cruzain noTriton: -11.1%; Cruzain Triton: 7.3%

Results for Cc1ccc(-c2c(C(=O)N3CCN(c4ccc(F)cc4)CC3)oc(=O)c3ccccc23)cc1 ?
Cruzain noTriton: -4.2%; Cruzain Triton: 2.4%

What do the screens show for `Cc1cccc(OCC(=O)Nc2nc3ccc([N+](=O)[O-])cc3s2)c1`?
Cruzain noTriton: inconclusive; Cruzain Triton: -0.5%

How did CCOc1ccc(Nc2sc(C(=O)c3ccc(F)cc3)c(N)c2S(=O)(=O)c2ccc(C)cc2)cc1 do in these assays?
Cruzain noTriton: -10.9%; Cruzain Triton: -1.2%

Results for Cc1cc(-c2ccccc2)c(C#N)c(SCC(N)=O)n1 ?
Cruzain noTriton: -5.3%; Cruzain Triton: -0.3%

Results for O=C(/C=C/NNC(=O)c1ccccc1)c1ccc(Br)cc1 ?
Cruzain noTriton: inconclusive; Cruzain Triton: -7.5%

How did CCOc1ccc(C(=O)NCC(=O)OCC(=O)c2ccc3c(c2)-c2ccccc2C3)cc1 do in these assays?
Cruzain noTriton: inconclusive; Cruzain Triton: -13.2%

Results for Clc1ccccc1-c1nnc2sc(-c3ccc(Br)o3)nn12 ?
Cruzain noTriton: -12.6%; Cruzain Triton: -4.9%

How did COc1cc(NC(=O)CSc2nc3ccccc3cc2Cc2ccccc2)cc(OC)c1 do in these assays?
Cruzain noTriton: 31.6µM*; Cruzain Triton: 0.1%

What do the screens show for `O=C(Cn1ncc2c(=O)oc3ccccc3c21)N(Cc1ccco1)C1CCCCC1`?
Cruzain noTriton: -10.2%; Cruzain Triton: -6.8%

Results for O=C(Nc1nc(-c2ccccc2)cs1)C1CCCN(S(=O)(=O)c2ccccc2)C1 (stereo not given) ?
Cruzain noTriton: 20µM*; Cruzain Triton: 4.7%

Results for CCOC(=O)c1oc2ccccc2c1NC(=O)C1CCCCC1 ?
Cruzain noTriton: -23.7%; Cruzain Triton: 7.0%

Results for C=CC#CC[N+]1(CC#Cc2ccccc2)CCOCC1 ?
Cruzain noTriton: -7.9%; Cruzain Triton: 25.1µM*

What do the screens show for `CCCCOC(=O)CCN1C(=O)/C(=C2\SC(=S)N(CCC(=O)OCCCC)C2=O)SC1=S`?
Cruzain noTriton: 12.6µM*; Cruzain Triton: -19.8%

What do the screens show for `O=C1CC(=C(c2ccccc2)c2ccccc2)C(=O)N1CCCN1CCN(c2cccc(Cl)c2)CC1`?
Cruzain noTriton: inconclusive; Cruzain Triton: -1.0%

What do the screens show for `CCCCC/C=C\C[C@@H](O)/C=C/C=C/C=C\[C@@H](O)CCCC(=O)O`?
Cruzain noTriton: 6.8%; Cruzain Triton: 1.1%

Results for CC(C)CC(c1nnnn1Cc1cccs1)N1CCN(c2nc3ccccc3s2)CC1 (stereo not given) ?
Cruzain noTriton: 31.6µM*; Cruzain Triton: -4.9%

What do the screens show for `NNc1nnc(-c2ccccc2)c(-c2ccccc2)n1`?
Cruzain noTriton: -14.7%; Cruzain Triton: -1.5%

What do the screens show for `Cc1ccc(S(=O)(=O)N(C)Cc2ccc(C(=O)N/N=C/c3ccc(OC(F)F)cc3)cc2)cc1`?
Cruzain noTriton: 10µM*; Cruzain Triton: -1.1%

Results for N#Cc1c(C(F)(F)F)cc(-c2cccs2)nc1SCc1ccc(F)cc1 ?
Cruzain noTriton: 7.7%; Cruzain Triton: -1.4%

Results for Cc1ccc(N2C(=O)CSC23C(=O)N(CC(=O)Nc2ccc(C(C)C)cc2)c2ccccc23)cc1C (stereo not given) ?
Cruzain noTriton: inconclusive; Cruzain Triton: -5.5%

Results for Cc1cc(C)c(-c2csc(NC(=O)COC(=O)c3ccc4c(c3)OCO4)n2)c(C)c1 ?
Cruzain noTriton: inconclusive; Cruzain Triton: -3.7%

What do the screens show for `CCOC(=O)C1CCN(C(=O)Nc2ccc3c(c2)nc(C)n3C)CC1`?
Cruzain noTriton: -2.7%; Cruzain Triton: 3.5%

What do the screens show for `CCN1CCN(c2oc(/C=C/c3ccccc3OC)nc2C#N)CC1`?
Cruzain noTriton: 31.6µM*; Cruzain Triton: -25.0%

Results for CCS(=O)(=O)c1ncc(N(Cc2ccco2)Cc2ccccc2F)c(C(=O)Nc2cccc(Cl)c2)n1 ?
Cruzain noTriton: 20µM*; Cruzain Triton: -3.4%

What do the screens show for `Cc1sc2ncnc(SCC(=O)c3ccc(Cl)s3)c2c1C`?
Cruzain noTriton: 10µM*; Cruzain Triton: -2.0%

How did O=[N+]([O-])c1cccc(/C=C/c2nc(C=Nc3ccccc3)c(O)o2)c1 do in these assays?
Cruzain noTriton: 12.6µM*; Cruzain Triton: 0.4%

How did O=C(Nc1cccc(Cl)c1N1CCCC1)c1cccc(-c2cc3ccccc3oc2=O)c1 do in these assays?
Cruzain noTriton: 10µM*; Cruzain Triton: -0.3%

How did CC(=O)Cc1nsc(NC(=O)c2c(-c3ccccc3Cl)noc2C)n1 do in these assays?
Cruzain noTriton: 4.2%; Cruzain Triton: 3.4%

What do the screens show for `O=C(COc1ccccc1)NC(=S)Nc1ccc2c3c(cccc13)CC2`?
Cruzain noTriton: inconclusive; Cruzain Triton: -7.5%

Results for Cn1c(=O)c2c3c(sc2n2c(SCc4ccc5c(c4)OCO5)nnc12)COC(C)(C)C3 ?
Cruzain noTriton: -4.5%; Cruzain Triton: 3.3%

Results for Cc1ccc(N2C(=O)C3CCC(c4ccccc4)CC3C2=O)cc1 (stereo not given) ?
Cruzain noTriton: -2.8%; Cruzain Triton: -0.9%
